From PubChem BioAssay (EPA / NIEHS)
Calls of active or inactive are those of the source. Rule for the calls: active = hit-call score of the fitted dose curve at least 0.9, where 1 is the maximum; inactive = score below 0.9.

Legend:
Details in all cases: mRNA level, 48 h; actives raise or lower the signal
[1] = read-out: growth arrest and DNA damage 45 (GADD45G), GADD45G (gene 10912); test: LTEA_HepaRG_GADD45G: Life Technologies and Expression Analysis (LTEA) Assay for growth arrest and DNA damage 45 (GADD45G) using HepaRG (AID 2283499)
Summary of the method: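 Concentration-response in HepaRG: 48 h dosing, 0.5% DMSO, highest level 100 uM. GADD45G expression by qRT-PCR, normalised to endogenous controls; bidirectional fit to DMSO.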

[2] = read-out: Glutamate-cysteine ligase regulatory (GCLM), GCLM (gene 2730); test: LTEA_HepaRG_GCLM: Life Technologies and Expression Analysis (LTEA) Assay for Glutamate-cysteine ligase regulatory (GCLM) using HepaRG (AID 2283500)
Summary of the method: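 In this multiplexed HepaRG gene-expression assay, GCLM mRNA change after 48 h treatment (8 concentrations, max 100 uM) was scored against DMSO by bidirectional curve fitting.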

[3] = read-out: Glutathione S-transferase M3 (GSTM3), GSTM3 (gene 2947); test: LTEA_HepaRG_GSTM3: Life Technologies and Expression Analysis (LTEA) Assay for Glutathione S-transferase M3 (GSTM3) using HepaRG (AID 2283501)
Summary of the method: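 Expression of GSTM3 is determined by qRT-PCR in human liver HepaRG cells treated 48 h with an 8-point half-log range from 100 uM in 0.5% DMSO.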

[4] = read-out: Heat shock 70 kDa protein 1 (HSPA1A), gene 3303; test: LTEA_HepaRG_HSPA1A: Life Technologies and Expression Analysis (LTEA) Assay for Heat shock 70 kDa protein 1 (HSPA1A) using HepaRG (AID 2283502)
Summary of the method: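 An oxidative-stress marker readout: HepaRG cells treated 48 h in duplicate with an eight-point series (highest 100 uM) had HSPA1A mRNA quantified by TaqMan qRT-PCR. Activity was fitted in both directions using 0.5% DMSO as baseline.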

[5] = read-out: 3-Hydroxy-3-Methylglutaryl-CoA Synthase 2 (HMGCS2), HMGCS2 (gene 3158); test: LTEA_HepaRG_HMGCS2: Life Technologies and Expression Analysis (LTEA) Assay for 3-Hydroxy-3-Methylglutaryl-CoA Synthase 2 (HMGCS2) using HepaRG (AID 2283504)
Summary of the method: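 This steatosis marker was read as HMGCS2 mRNA change in HepaRG cells treated 48 h with up to 100 uM chemical. Normalisation used housekeeping genes; activity in either direction was fitted relative to 0.5% DMSO vehicle.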

HGF (gene 3082) = test: LTEA_HepaRG_HGF: Life Technologies and Expression Analysis (LTEA) Assay for Hepatocyte Growth Facto (HGF) using HepaRG (AID 2283505)
Summary of the method: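 Using HepaRG monolayers kept in 0.5% DMSO, chemicals were tested in duplicate over eight half-log concentrations from 100 uM for 48 h. Endpoint: HGF mRNA change relative to DMSO, normalized to ACTB/GAPDH/POLR2A.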

[6] = read-out: Insulin Like Growth Factor 1 (IGF1), IGF1 (gene 3479); test: LTEA_HepaRG_IGF1: Life Technologies and Expression Analysis (LTEA) Assay for Insulin Like Growth Factor 1 (IGF1) using HepaRG (AID 2283506)
Summary of the method: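 Endpoint: IGF1 mRNA change by qRT-PCR, housekeeping-normalized, fitted bidirectionally relative to 0.5% DMSO vehicle. Human HepaRG cells were treated 48 h in serum-free induction medium, eight half-log concentrations topping at 100 uM.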

[7] = read-out: Intercellular Adhesion Molecule 1 (ICAM1), ICAM1 (gene 3383); test: LTEA_HepaRG_ICAM1: Life Technologies and Expression Analysis (LTEA) Assay for Intercellular Adhesion Molecule 1 (ICAM1) using HepaRG (AID 2283507)
Summary of the method: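 Using the human liver line HepaRG, compounds are tested in duplicate over 48 h at concentrations up to 100 uM. Expression is determined by TaqMan qRT-PCR, normalized to endogenous controls, and analysed relative to 0.5% DMSO vehicle.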

[8] = read-out: Insulin-like growth factor-binding protein 1 (IGFBP1), IGFBP1 (gene 3484); test: LTEA_HepaRG_IGFBP1: Life Technologies and Expression Analysis (LTEA) Assay for Insulin-like growth factor-binding protein 1 (IGFBP1) using HepaRG (AID 2283508)
Summary of the method: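 HepaRG, 48 h, 8 conc. (max 100 uM, half-log), duplicates, 0.5% DMSO. Readout: TaqMan qRT-PCR, ACTB/GAPDH/POLR2A normalisation. Fit: bidirectional vs DMSO.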

[9] = read-out: Interleukin 6 (IL6), IL6 (gene 3569); test: LTEA_HepaRG_IL6: Life Technologies and Expression Analysis (LTEA) Assay for Interleukin 6 (IL6) using HepaRG (AID 2283509)
Summary of the method: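 qRT-PCR read-out of IL6 transcript, normalized to three housekeeping genes, after 48 h chemical exposure of HepaRG cells; 8-point half-log series, top 100 uM, 0.5% DMSO vehicle. Bidirectional curve fitting against DMSO baseline.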

[10] = read-out: Interleukin 6 Receptor (IL6R), IL6R (gene 3570); test: LTEA_HepaRG_IL6R: Life Technologies and Expression Analysis (LTEA) Assay for Interleukin 6 Receptor (IL6R) using HepaRG (AID 2283510);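 for AC50: differentiated human HepaRG liver cells in serum-free induction medium; TaqMan qRT-PCR signal normalized to ACTB GAPDH and POLR2A housekeeping genes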
Summary of the method: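 In this HepaRG screen, test chemicals act on cells for 48 h at up to 100 uM (eight half-log points, duplicate wells). IL6R expression is quantified by qRT-PCR after normalization to ACTB, GAPDH and POLR2A, with DMSO as baseline.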

[11] = read-out: Potassium channel subfamily K member 1 (KCNK1), KCNK1 (gene 3775); test: LTEA_HepaRG_KCNK1: Life Technologies and Expression Analysis (LTEA) Assay for Potassium channel subfamily K member 1 (KCNK1) using HepaRG (AID 2283511)
Summary of the method: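 HepaRG, 48 h exposure, 8-pt half-log series top 100 uM, 0.5% DMSO vehicle, duplicates. Readout: KCNK1 transcript by qRT-PCR (Fluidigm array), housekeeping-normalized; bidirectional curve fit relative to DMSO baseline.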

[12] = read-out: Keratin 19 (KRT19), KRT19 (gene 3880); test: LTEA_HepaRG_KRT19: Life Technologies and Expression Analysis (LTEA) Assay for Keratin 19 (KRT19) using HepaRG (AID 2283512)
Summary of the method: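 Readout is qRT-PCR of KRT19 mRNA, normalized to ACTB, GAPDH and POLR2A, from HepaRG cells treated 48 h with eight-point half-log dilutions topping at 100 uM. Activity in either direction is scored relative to 0.5% DMSO vehicle.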

[13] = read-out: JUN Transcription Factor, JUN (gene 3725); test: LTEA_HepaRG_JUN: Life Technologies and Expression Analysis (LTEA) Assay for JUN Transcription Factor using HepaRG (AID 2283513)
Summary of the method: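 Gene-expression endpoint: JUN mRNA (qRT-PCR, normalized to three reference genes) in HepaRG cultures treated 48 h with chemicals, duplicate wells, 100 uM maximum with half-log dilutions; bidirectional fitting relative to 0.5% DMSO.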

[14] = read-out: Lipase C (LIPC), LIPC (gene 3990); test: LTEA_HepaRG_LIPC: Life Technologies and Expression Analysis (LTEA) Assay for Lipase C (LIPC) using HepaRG (AID 2283514)
Summary of the method: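 HepaRG, 48 h exposure, 8-pt half-log series from 100 uM in 0.5% DMSO, duplicates. Readout: LIPC mRNA by Fluidigm qRT-PCR, housekeeping-normalized (ACTB/GAPDH/POLR2A). Gain or loss fitted bidirectionally against DMSO baseline.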

[15] = read-out: Lipoprotein lipase (LPL), LPL (gene 4023); test: LTEA_HepaRG_LPL: Life Technologies and Expression Analysis (LTEA) Assay for Lipoprotein lipase (LPL) using HepaRG (AID 2283515)
Summary of the method: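 HepaRG, 48 h exposure, 8-pt half-log dilutions from 100 uM, 0.5% DMSO vehicle, duplicates; qRT-PCR (Fluidigm array) of LPL mRNA vs housekeeping genes; bidirectional curve fit relative to DMSO baseline.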

[16] = read-out: MicroRNA 122 (MIR122), gene 406906; test: LTEA_HepaRG_MIR122: Life Technologies and Expression Analysis (LTEA) Assay for MicroRNA 122 (MIR122) using HepaRG (AID 2283516); note: the transcript read is the microRNA miR-122
Summary of the method: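 Changes in transcript abundance, up or down relative to 0.5% DMSO vehicle, were scored after 48 h chemical treatment of HepaRG cells (maximum 100 uM). Quantification used TaqMan qRT-PCR normalized to housekeeping genes.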

[17] = read-out: matrix metalloproteinase-10 (MMP10), MMP10 (gene 4319); test: LTEA_HepaRG_MMP10: Life Technologies and Expression Analysis (LTEA) Assay for matrix metalloproteinase-10 (MMP10) using HepaRG (AID 2283517)
Summary of the method: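 Transcript levels come from Fluidigm qRT-PCR normalized to three housekeeping genes, with curves fitted bidirectionally against 0.5% DMSO. Human HepaRG cells were dosed for 48 hours at concentrations up to 100 uM.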

Structure (SMILES): CCCOC(=O)c1ccc(O)cc1
- outcome [1]: inactive
- outcome [2]: inactive
- outcome [3]: inactive
- outcome [4]: inactive
- outcome [5]: inactive
- outcome (HGF (gene 3082)): inactive
- outcome [6]: inactive
- outcome [7]: inactive
- outcome [8]: inactive
- outcome [9]: inactive
- outcome [10]: inactive
- outcome [11]: inactive
- outcome [12]: inactive
- outcome [13]: inactive
- outcome [14]: inactive
- outcome [15]: inactive
- outcome [16]: inactive
- outcome [17]: inactive

Structure (SMILES): CCCCC(CC)COC(=O)CCCCC(=O)OCC(CC)CCCC (configuration not stated)
- outcome [1]: inactive
- outcome [2]: inactive
- outcome [3]: inactive
- outcome [4]: inactive
- outcome [5]: inactive
- outcome (HGF (gene 3082)): inactive
- outcome [6]: inactive
- outcome [8]: inactive
- outcome [9]: inactive
- outcome [10]: inactive
- outcome [11]: inactive
- outcome [12]: inactive
- outcome [13]: inactive
- outcome [14]: inactive
- outcome [15]: inactive
- outcome [16]: inactive
- outcome [17]: inactive

Structure (SMILES): CC#C[C@]1(O)CC[C@H]2[C@@H]3CCC4=CC(=O)CCC4=C3[C@@H](c3ccc(N(C)C)cc3)C[C@@]21C
- AC50 [1]: 40.8 µM (active)
- AC50 [2]: 31.6 µM (active)
- outcome [3]: inactive
- outcome [4]: inactive
- AC50 [5]: 75.9 µM (active)
- AC50 (HGF (gene 3082)): 85.2 µM (active)
- AC50 [6]: 68.4 µM (active)
- AC50 [8]: 23.6 µM (active)
- AC50 [9]: 37.4 µM (active)
- AC50 [10]: 12.9 µM (active)
- AC50 [11]: 69 µM (active)
- outcome [12]: inactive
- AC50 [13]: 33.7 µM (active)
- AC50 [14]: 67.2 µM (active)
- AC50 [15]: 76.2 µM (active)
- AC50 [16]: 50 µM (active)
- AC50 [17]: 33.5 µM (active)

Structure (SMILES): CCC(=C(c1ccc(O)cc1)c1ccc(OCCN(C)C)cc1)c1ccccc1
- AC50 [1]: 93 µM (active)
- outcome [2]: inactive
- outcome [3]: inactive
- AC50 [4]: 69.4 µM (active)
- AC50 [5]: 91.7 µM (active)
- outcome (HGF (gene 3082)): inactive
- AC50 [6]: 93.4 µM (active)
- AC50 [8]: 76.5 µM (active)
- AC50 [9]: 91.8 µM (active)
- AC50 [10]: 93.2 µM (active)
- outcome [11]: inactive
- outcome [12]: inactive
- AC50 [13]: 89.3 µM (active)
- outcome [14]: inactive
- outcome [15]: inactive
- AC50 [16]: 88.8 µM (active)
- AC50 [17]: 72.4 µM (active)

Structure (SMILES): OCCC(F)(F)C(F)(F)C(F)(F)C(F)(F)C(F)(F)C(F)(F)C(F)(F)C(F)(F)F
- outcome [1]: inactive
- outcome [2]: inactive
- outcome [3]: inactive
- outcome [4]: inactive
- outcome [5]: inactive
- outcome (HGF (gene 3082)): inactive
- outcome [6]: inactive
- outcome [7]: inactive
- outcome [8]: inactive
- outcome [9]: inactive
- outcome [10]: inactive
- outcome [11]: inactive
- outcome [12]: inactive
- outcome [13]: inactive
- outcome [14]: inactive
- outcome [15]: inactive
- outcome [16]: inactive
- outcome [17]: inactive

Structure (SMILES): O=c1c(-c2ccc(O)cc2)coc2cc(O)ccc12
- outcome [1]: inactive
- outcome [2]: inactive
- outcome [3]: inactive
- outcome [4]: inactive
- outcome [5]: inactive
- outcome (HGF (gene 3082)): inactive
- outcome [6]: inactive
- outcome [7]: inactive
- outcome [8]: inactive
- outcome [9]: inactive
- outcome [10]: inactive
- outcome [11]: inactive
- outcome [12]: inactive
- outcome [13]: inactive
- outcome [14]: inactive
- outcome [15]: inactive
- outcome [16]: inactive
- outcome [17]: inactive

Structure (SMILES): CCCCCCCCC(=O)O
- outcome [1]: inactive
- outcome [2]: inactive
- outcome [3]: inactive
- outcome [4]: inactive
- outcome [5]: inactive
- outcome (HGF (gene 3082)): inactive
- outcome [6]: inactive
- outcome [8]: inactive
- outcome [9]: inactive
- outcome [10]: inactive
- outcome [11]: inactive
- outcome [12]: inactive
- outcome [13]: inactive
- outcome [14]: inactive
- outcome [15]: inactive
- outcome [16]: inactive
- outcome [17]: inactive
